HCMV inh – human cytomegalovirus inhibition. HFF cells, HCMV-luciferase reporter, 72 h; active compounds read low. activity change, negative = inhibition, % at 57.5 µM. actives 4.5% (n = 410,000). AID 1259415; in the data active = activity change below about -60%; inconclusive = no clear call, values can overlap the other calls; inactive = above about -39%
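Two-dose cell screen: HFF monolayers treated with compounds and infected with luciferase-expressing HCMV at 1 PFU/cell, 72 h at 37C, then lysed for luciferase measurement.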
Pf growth 48h – inhibits P. falciparum growth in the first generation, 48 h | AID 504832 | P. falciparum luciferase growth in erythrocytes, 48 h | Potency, µM (top dose mostly 28.7 µM), for the others: top-dose activity change, negative = inhibition, actives largely listed as inhibitors | actives 5.9% (n = 310,000); also: potency is read from the fitted curve at half-maximal effect
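Luciferase-expressing P. falciparum in infected erythrocytes (2% hematocrit, 0.1% parasitemia final) in RPMI 1640/0.5% Albumax were exposed to compound for 48 hours at 37 C, 5% CO2; growth read as luminescence.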
LASV entry inh – inhibitors of Lassa virus binding or cell entry. Lassa virus pseudotype entry inhibition, cell reporter. Potency, µM (doses to about 37.9 µM), for inactives: at the highest dose activity change, negative = inhibition, hits mostly inhibitors. actives 1.2% (n = 300,000); calls by dose curve; tested in HEK293 cells; also: potency is read from the fitted curve at half-maximal effect; nearly all actives have a fitted effect of over 50% in size
Pf growth 96h – P. falciparum growth inhibition at 96 hour, primary screen for plastid delayed-death inhibitors; P. falciparum luciferase reporter growth, 96 h; Potency, µM (top dose mostly 28.7 µM), inactives show at the top dose activity change, negative = inhibition, hits mostly inhibitors; actives 6.9% (n = 320,000); AID 504834; also: potency is read from the fitted curve at half-maximal effect
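Plates of compound plus infected erythrocytes (2% hematocrit, 0.05% parasitemia final) incubate 96 hours, 37 C, 5% CO2. Detection reagent added; reduced luminescence from the parasites' luciferase reporter flags inhibition.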
Marburg entry inh – inhibitors of Marburg virus binding or cell entry. Potency, µM (top dose mostly 37.8 µM), for inactives: top-dose activity change, negative = inhibition, most hits filed as inhibitors. actives 1.8% (n = 300,000). Marburg virus pseudotyped entry inhibition, cell reporter. AID 540276; calls by dose curve; tested in HEK293 cells; also: potency is read from the fitted curve at half-maximal effect
HCV inhibitor – HCV inhibition; actives 3.4% (n = 340,000); Huh7.5.1 HCVcc-Cre infection, luciferase reporter, 44 h; Potency, µM (series often up to 41.8 µM), for the others: at the highest dose activity change, negative = inhibition, most hits filed as inhibitors; also: potency is read from the fitted curve at half-maximal effect
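A cell-based infection assay in which seeded cells (1,000 per well) receive test compound after 4 h, are inoculated with HCVcc-Cre at approximately 0.5 moi, and are incubated 44 h before luminescence detection.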
Numbers without * were called inactive; u = inconclusive; x = no result given; [ ] = another dose, or the depositor's remark. Compounds with a hit are over-represented: about 14% of the library has one in this group of screens. Unless noted, calls follow the shape of the dose curve; as a rule, active = well fitted inhibition curve with a large enough effect; inconclusive = small, poorly fitted or top-dose-only effect, or another doubt; inactive = no such curve, though single readings can be large or run the other way. % is scaled to controls: 0 for no effect and ±100 for the full control effect.

SMILES	HCMV inh	Pf growth 48h	LASV entry inh	Pf growth 96h	Marburg entry inh	HCV inhibitor
Cc1ccnc(N/N=C/c2ccccc2)n1	37	79%	u	-27%	u	-1%
CCOC(=O)c1c(-c2ccccc2)nc2c(C)cccn12	-21	-2%	1%	-10%	20%	-17%
Cc1ccc(-n2ncc3c(N4CCCCCC4)ncnc32)cc1C	-98*	x	22%[46.1 µM]	x	x	x
COC(=O)[C@]1(Sc2ccc(OC)cc2)CC(=O)N[C@@H]1c1ccc(OC(C)C)c(OC)c1	-9	x	x	x	x	x
COc1ccc(OC[C@@H](O)CNC(=O)c2cccc3c2C(=O)c2ccc(Cl)cc2S3(=O)=O)cc1	31	u	x	2.1µM*	x	11%
COc1ccccc1-c1c(C)nn2c(N3CCCCCC3)cc(C)nc12	-96*	10µM*	u	9.3µM*	u	13µM*
CCn1c(=O)c(C(=O)Nc2ccc(C)cc2C)c(O)c2ccccc21	x	2%	9%	0%	2%	10µM*
COCCNc1cc(C)nc2c(-c3ccccc3OC)c(C)nn12	u	-2%	19%	2.3µM*	0%	u
Cc1ccc(Nc2ncnc3c2nc2n3CCCC2)c(Br)c1	-9	x	21%[46.1 µM]	x	x	x
Cc1ccc(NC(=O)CCCc2ccccc2)nc1	4	68%	u	13%	u	10%
COP(=O)(OC)OC(C(=O)c1ccccc1)c1ccc(Cl)cc1 (stereo not drawn)	3	x	x	x	x	x
CCOc1ccc(OCC)c(-c2c(=O)n(OCc3ccc(C(C)(C)C)cc3)c3ccccc3[n+]2[O-])c1	-39	u	-4%	12µM*	u	-6%
Cc1ccc(C(C(=O)NC2CCCC2)N(C(=O)c2csnn2)C2CCCC2)o1 (stereo not drawn)	-17	u	14%	109%	-17%	10%
O=C(Nc1nonc1-c1ccc(Cl)cc1)c1ccccc1F	-68*	x	10%[46.1 µM]	x	u	x
Cc1cccc(C#CC2=CC(=O)CC(C)(C)C2)c1	-100*	x	x	x	x	x
CCC(=O)Nc1ccc(Nc2nc(C)c([N+](=O)[O-])c(Nc3ccc(NC(=O)CC)cc3)n2)cc1	-17	u	u	-26%	u	10µM*
CC1(C(=O)Nc2ccc3c(c2)OCCO3)CN(S(C)(=O)=O)CC(=O)N1CC(F)(F)F (stereo not drawn)	8	x	x	x	x	x
O=C(Nc1c(C(=O)Nc2ccccc2F)oc2ccccc12)c1cc2ccccc2o1	-36	x	15%[46.1 µM]	x	18%[46.1 µM]	x
Cc1onc(-c2ccccc2Cl)c1C(N)=O	13	9%	10%	-3%	u	19%
Cc1ccc(CSc2nc3ccc(NC(=O)CC(C)C)cc3s2)cc1	-7	x	-11%[46.1 µM]	x	-18%[46.1 µM]	x
Cc1ccc2c(C)nc(NC3=NCN(CCc4ccccc4)CN3)nc2c1	x	2.6µM*	x	239%	6%	x
C[C@H](O)[C@@H]1C(=O)N2CCc3c([nH]c4ccccc34)[C@@H]2C[C@@H]1N(C)C(=O)c1ccco1	23	x	x	x	x	x
CC1CCN(C(=O)c2ccc3ccccc3c2)CC1	58	-35%	-19%[46.1 µM]	u	20%[46.1 µM]	11%
COc1cc(C2C(C#N)=C(N)Oc3cc4c(cc32)OCO4)cc(OC)c1OC (stereo not drawn)	-86*	u	u	u	u	26%
O=C(CSc1nc2ccccc2c(=O)n1Cc1ccccc1)Nc1ccc(Br)cc1C(=O)O	7	-1%	u	9%	u	3%
CCCCCC1CCC(c2ccc(C(N)=O)cc2)CC1 (stereo not drawn)	-14	1%	-4%	2.9µM*	u	-4%

Screens as filed in PubChem BioAssay.
